Test results taken from PubChem BioAssay AID463193 (University of Pittsburgh Molecular Library Screening Center, 2010).
Among all 190,000 compounds or so, about 1,900 (1%) were called active.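 How the source made its calls: active means percentage of spot-positive cells more than 3 SD above its plate mean, without a fluorescence outlier flag or 80% toxicity; inconclusive means no clear call, values can overlap the other calls; inactive means the rest.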 Only a selection was taken, and actives are over-represented in it overall.

Assay: GFP-LC3 puncta formation changes – imaging, high-content, MEF GFP-LC3, primary screen (AID 463193);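 on % cells with GFP-LC3 spots: spot-positive cell cutoff set from DMSO-treated cells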;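 on toxicity: cell loss after 18 h compound exposure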
Conditions: autophagy, at 10 µM; % cells with GFP-LC3 spots: stronger effect = higher value; toxicity: measured here: cell loss, nuclei count

Structure (SMILES) | % cells with GFP-LC3 spots | toxicity [%]
O=C(c1ccc2ccccc2n1)N1CCN(c2ccccc2Cl)CC1 | 4.83% (inactive) | -5.94
Clc1ccc(CN2CCN(/N=C/c3cccnc3)CC2)cc1 | 0.128% (inactive) | -10.7
COC(=O)c1ccc(C(=O)OC)c(NC(=S)N2CCN(c3cc(Cl)ccc3C)CC2)c1 | 12.5% (inactive) | 21.9
CC1=CC(C)(C)Nc2ccc(OC(=O)CN3C(=O)C4CCCCC4C3=O)cc21 (stereo not drawn) | 8.28% (inactive) | 24.4
Cc1cccc(C(=O)N2CCc3c([nH]c4ccccc34)C2CC(C)C)n1 (stereo not drawn) | 11% (inactive) | -2.26
CCOc1ccc(N(CC(=O)NCCc2ccc(OC)cc2)S(C)(=O)=O)cc1 | 1.57% (inactive) | -14.4
COCCNC(=O)Cn1cc2c(n1)CCCCC2 | 4.61% (inactive) | -6.66
COc1ccc(NC(=O)COC(=O)c2ccncc2)c(OC)c1 | 4.41% (inactive) | 21.4
Cc1ccc(C(=O)NCC2CCCO2)o1 (stereo not drawn) | 12.6% (inactive) | -1.73
COc1ccc(CC(=O)NCc2nnc(SCC(=O)Nc3ncc(C)s3)n2C)cc1 | 3.99% (inactive) | -3.03
Cc1ccc(NC(=O)C(=O)NCc2ccc(/C=N/NC(=O)c3c(C)nc4cc(C)ccn34)o2)cc1 | 7.6% (inactive) | -9.46
CCOc1cc(NC(=O)c2ccccn2)c(OCC)cc1NC(=O)c1ccc(OC)cc1 | 2.17% (inactive) | 23.7
CNc1nc2c(C)cccn2c(=O)c1C=Nc1ccc(OC)cc1 | 16.2% (inactive) | 19.6
Cc1c(CN2CCC(CO)(CCOc3ccccc3)CC2)[nH]c2ccc(Cl)cc12 | 14.1% (inactive) | -12.9
CC(=O)c1cc(NC(=O)c2ccccc2)c(=O)oc1/C=C/N(C)C | 2.32% (inactive) | 8.72
CCCCN1C(=O)/C(=C/C=C2/C=Cc3ccccc3N2CC)SC1=S | 36.6% (active) | 17.1
O=C(CN(c1ccccc1)S(=O)(=O)c1ccc(Cl)cc1)Nc1ccccc1C(=O)N1CCCC1 | 9.32% (inactive) | 0.638
COc1ccccc1C1CC(=O)n2c(nc(-c3ccccc3)c2-c2ccccc2)S1 (stereo not drawn) | 3.32% (inactive) | 1.28
O=C1/C(=C\c2cccnc2)CN(Cc2ccccc2)C/C1=C\c1cccnc1 | 52.1% (active) | -17.6
Nc1nonc1-c1nc2ccccc2n1Cc1ccc(F)cc1 | 17.1% (inactive) | 0.606
O=C(O)CCn1c(SCc2cc(=O)n3ccccc3n2)nc2ccsc2c1=O | 0.605% (inactive) | 8.22

Structure (SMILES) | % cells with GFP-LC3 spots | toxicity [%]
COc1ccc2c(c1)CCc1c(C(=O)N3CCCC3)noc1-2 | 25.2% (active) | 71.1
Cc1ccc(N=Cc2c(O)n(-c3nccs3)c(=O)c3ccccc23)c(C)c1 | 60% (active) | -7.63
COCCN(Cc1nc(-c2ccc(C(F)(F)F)cc2)no1)C(C)C | 9.15% (inactive) | 9.9
COc1cc(/C=N\Nc2ccc([N+](=O)[O-])cn2)ccc1OCC(=O)O | 1.45% (inactive) | -6.18
Cc1cc(C)c2[nH]c(=O)c(C(c3nnnn3Cc3ccc4c(c3)OCO4)N3CCCC3)cc2c1 (stereo not drawn) | 21.2% (inactive) | 8.95
Cc1cc(C)c2c(n1)nn1c(N3CCN(c4cccc(Cl)c4)CC3)cc(C)nc21 | 11.4% (active) | 3.85
Cc1ccc(NC(=O)CN(C)Cc2ccc(F)cc2)c([N+](=O)[O-])c1 | 5.2% (inactive) | 3.98
O=C(NCc1ccncc1)C(=O)NCc1ccco1 | 0.301% (inactive) | -9.14
CCOC(=O)Cc1ncccc1C(=O)Nc1ccc(OC)cc1 | 2.71% (inactive) | -9.63
CCn1c(=O)cc(OCC(=O)NCCCN2CCN(c3cccc(Cl)c3)CC2)c2ccccc21 | 14.4% (active) | 23.1
Cc1ccc(OCc2n[nH]c(=S)n2-c2ccccc2)cc1 | 4.42% (inactive) | -18.6
CCN(CC)S(=O)(=O)c1cc([N+](=O)[O-])ccc1NNC(=O)Nc1ccccc1 | 2.34% (inactive) | -10.5
Cc1ccc(-c2nnc(-c3ccc(NC(=O)c4cccs4)cc3)o2)cc1 | 9.58% (inactive) | -19.8
CCOc1ccccc1C(=O)NCc1ccco1 | 3.98% (inactive) | -2.98
C=CCn1c(CCNC(=O)c2ccccc2F)nnc1SCC(=O)Nc1ccc(OC)cc1 | 1.65% (inactive) | 10.4
CC(NC(=O)Nc1ccccc1)C(c1cccs1)N1CCN(c2ccccc2)CC1 (stereo not drawn) | 10.1% (inactive) | -0.847
O=C(NCc1ccco1)c1nn2cccnc2c1Cl | 2.07% (inactive) | -10.5
COC(=O)NNC1=CC(=O)CC(C)(C)C1 | 0.796% (inactive) | -6.02
CN(C)Cc1ccccc1C1(O)c2ccccc2CSc2ccccc21 (stereo not drawn) | 12% (active) | -6.62
O=C(O)COc1ccc(/C=N/O)cc1Br | 17% (inactive) | 9.84
O=C(CN1C(=O)/C(=C/c2ccccc2F)Sc2ccccc21)NCc1cccnc1 | 0.409% (inactive) | -0.091

Structure (SMILES) | % cells with GFP-LC3 spots | toxicity [%]
COc1ccc(CN2CCCC(C(=O)c3ccc(Cl)cc3)C2)cc1Cn1cncn1 (stereo not drawn) | 0.149% (inactive) | -9.01
COc1ccc(C(=O)Nc2cccc(S(C)(=O)=O)c2)cc1 | 7.34% (inactive) | 2.69
Cn1c(-c2ccc(F)cc2)cnc1SCC(=O)NNC(=O)Cc1ccccc1 | 2.62% (inactive) | -10.5
O=C1Nc2ccccc2C12Nc1ccccc1S2 (stereo not drawn) | 6.3% (inactive) | -0.645
C=C1c2cc(CC)ccc2NC(=O)N1c1ccc(C)cc1 | 1.08% (inactive) | -2.35
COc1ccc(C(=O)NC(=S)Nc2ccc(N3CCCC3)cc2)cc1OC | 2.21% (inactive) | 8.63
CNS(=O)(=O)c1ccc(NC(=O)C2CC(=O)N(c3ccc(Cl)cc3)C2)cc1 (stereo not drawn) | 8.63% (inactive) | -13.2
Cc1ccc2nc(-c3ccccn3)cc(C(=O)Nc3ccc4c(c3)OCO4)c2c1 | 4.19% (inactive) | 13.2
CCCCN(CC)C(=O)c1ccccc1Oc1ccccc1 | 7.48% (inactive) | -0.889
CC1CCN(C2=NC(=O)/C(=C/c3cn[nH]c3-c3ccccc3)S2)CC1 | 4.99% (inactive) | 5.05
O=C(N/N=C/c1ccc(Br)o1)c1cncc(Br)c1 | 33.5% (inactive) | -0.407
COc1ccc(-c2cc(C(F)(F)F)nc(SCCC(=O)NCc3ccco3)n2)cc1 | 14.8% (inactive) | 0.225
Cc1ccc(Nc2ccccc2N)cc1 | 78% (active) | 27.6
COc1ccc(N2CCN(c3ccc([N+](=O)[O-])cc3Cl)CC2)cc1 | 3.9% (inactive) | 14.4
CCC1=C(C(=O)OC)C(c2cc(OC)ccc2OC)C(C#N)=C(N)O1 (stereo not drawn) | 2.22% (inactive) | -10.7
COc1ccc(NC(=S)NCC2CCN(c3ccc(OC)cc3)C2)cc1 (stereo not drawn) | 6.08% (inactive) | 8.9
O=c1nc2s/c(=C\c3ccco3)c(=O)n2nc1Cc1ccccc1 | 1.32% (inactive) | -3.5
COc1ccc(N=Cc2c(O)[nH]c3ccccc23)cc1OC | 20.4% (inactive) | 0.85
O=C(O)CC(Cc1ccccc1)C(=O)Nc1ccc([N+](=O)[O-])cc1 (stereo not drawn) | 1.42% (inactive) | -2.46
Cc1ccc(Nc2cc(C)nc3c(C)ccc([N+](=O)[O-])c23)cc1 | 9.29% (inactive) | 15.4
CCOC(=O)C1CCCN(C(=O)C2CCN(c3nnc(-n4cccc4)s3)CC2)C1 (stereo not drawn) | 15.3% (active) | 6.19

Structure (SMILES) | % cells with GFP-LC3 spots | toxicity [%]
CC1(C)CCCC2=C1CC1C(=O)N(c3ccccc3)C(=O)C1C2 (stereo not drawn) | 3.25% (inactive) | 1.28
Cc1ccc(C(=O)/C=C/Nc2ccc(S(=O)(=O)Nc3onc(C)c3C)cc2)cc1 | 2.91% (inactive) | 14.6
CCOc1ccccc1/C=c1\sc2nc(-c3ccco3)nn2c1=O | 23.9% (active) | -24.1
C=CCNC(=O)CCCC(=O)NCC=C | 17.9% (active) | 1.29
CCCC(=O)NC(C)C(c1cccs1)N1CCN(c2ccccc2)CC1 (stereo not drawn) | 5.17% (active) | 28.7
O=C(CCl)N(Cc1cccc([N+](=O)[O-])c1)c1cccc(Cl)c1 | 60.8% (active) | 58.5
CCCCNC(=O)CCn1c(=O)c2ccccc2n(Cc2cc(C)ccc2C)c1=O | 8.22% (inactive) | -3.52
CCc1nnc(NS(=O)(=O)c2ccc(NC(=S)NC(=O)/C=C/c3cccs3)cc2)s1 | 5.75% (active) | 7.01
COc1cccc2sc(Nc3nc(C)c(C(C)=O)s3)nc12 | 21.8% (active) | 46.9
CC(C)(C)CC(C)(C)NCC(O)COCCOc1ccc(Br)cc1 (stereo not drawn) | 10.9% (inactive) | 5.37
COc1ccc(Nc2nc(-c3ccccc3)cs2)cc1 | 11.9% (inactive) | -34.3
Fc1cc(Br)ccc1NC(=S)Nc1cccnc1 | 4.97% (inactive) | -1.9
O=C(CN1C(=O)NC2(CCCC2)C1=O)NCC1CCCO1 (stereo not drawn) | 11.1% (inactive) | 7.52
COc1ccc(C)c(Cn2c(-c3nonc3N)nc3ccccc32)c1 | 25% (active) | 49.2
N=c1c2c(-c3ccccc3)c(-c3ccccc3)n(Cc3ccccc3)c2ncn1CCCO | 32% (active) | 9.38
COc1ccc2c(c1)CCc1c(C(=O)Nc3c(C)n(C)n(-c4ccccc4)c3=O)noc1-2 | 10.1% (inactive) | 17.1
O=C(OCC(=O)N1CCN(C(=O)c2ccco2)CC1)c1ccccc1Cc1ccccc1 | 7.07% (inactive) | 4.3
O=C1/C(=C\c2ccsc2)NC(=S)N1c1ccccc1 | 0.432% (inactive) | 4.12
CCc1nnc(NC(=O)/C=C/c2ccc(C)o2)s1 | 3.65% (inactive) | 1.45
COc1ccc(NC(=O)N2CCC(Cc3ccccc3)CC2)cc1 | 5.76% (inactive) | -6.26
Cc1ccc(NC(=O)c2oc3ccccc3c2C)c([N+](=O)[O-])c1 | 13.1% (active) | 22.2
